Measurements taken from PubChem BioAssay AID488850 (National Center for Advancing Translational Sciences (NCATS), 2010).
Inconclusive results are not listed. Active and inactive are the calls of the source. Calls come from the whole dose curve; as a rule, active = well fitted activation curve with a large enough effect; inconclusive = small, poorly fitted or top-dose-only effect; inactive = flat fitted curve, though single readings scatter.

Each compound was assayed against Lysosomal acid glucosylceramidase (Homo sapiens) (UniProt P04062) (assay: qHTS Assay for Inhibitors and Activators of N370S glucocerebrosidase as a Potential Chaperone Treatment of Gaucher Disease: Purified N370S Glucocerebrosidase Confirmation for Probe SAR). Conditions: purified N370S GC, 4MU-glucoside fluorescence, 40 min; series mostly up to 57.5 µM.
Lysosomal acid glucosylceramidase (Homo sapiens), sequence (P04062 whole entry N409S): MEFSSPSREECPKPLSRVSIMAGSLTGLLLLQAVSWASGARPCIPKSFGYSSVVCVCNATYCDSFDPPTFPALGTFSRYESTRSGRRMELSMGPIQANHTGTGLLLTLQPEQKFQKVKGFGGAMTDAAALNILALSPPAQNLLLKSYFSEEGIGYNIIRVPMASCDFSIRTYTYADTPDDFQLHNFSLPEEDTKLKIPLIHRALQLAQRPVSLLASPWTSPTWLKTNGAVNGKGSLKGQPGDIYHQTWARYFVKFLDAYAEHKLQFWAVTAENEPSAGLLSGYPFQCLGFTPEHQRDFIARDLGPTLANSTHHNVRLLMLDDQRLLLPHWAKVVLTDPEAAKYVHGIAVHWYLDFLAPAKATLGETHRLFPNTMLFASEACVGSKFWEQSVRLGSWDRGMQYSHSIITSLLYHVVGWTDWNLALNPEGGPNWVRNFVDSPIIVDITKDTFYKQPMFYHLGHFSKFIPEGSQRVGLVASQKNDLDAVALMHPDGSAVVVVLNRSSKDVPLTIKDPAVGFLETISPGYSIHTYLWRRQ
Text: NIH Chemical Genomics Center [NCGC] NIH Molecular Libraries Probe Production Centers Network [MLPCN] MLPCN Grant: MH086442-01 Assay Submitter (PI): Wei Zheng Glucocerebrosidase (GC) catalyzes the hydrolysis of beta-glucocerebroside to glucose and ceramide in lysosomes. Mutations in the glucocerebrosidase gene result in Gaucher disease, an autosomal recessive lysosomal storage disorder. Many of the mutations encountered in patients with Gaucher disease are missense alterations that may cause misfolding, decreased stability and/or mistrafficking of this lysosomal protein. […] These inhibitors include iminosugar analogs and three non-iminosugar inhibitors identified from a previous HTS of 62,000 compounds with the wild type recombinant enzyme. However, the enhancement of enzyme activity by the chaperone action of an enzyme inhibitor must be balanced against the direct inhibition of the enzyme. An enzyme activator could also function as a chaperone by binding to the enzyme and helping to correct its misfolding and mistrafficking. While activators for GC have not yet been identified, they may have better therapeutic potential than inhibitors. Therefore the discovery and development of chemical activators may provide a new strategy for the chaperone therapy. We have optimized a new assay using N370S mutant GC derived from the spleen of a Gaucher patient. […] In addition, the MLPCN compound library has expanded, which increases the chance of finding new and better probes. This assay characterizes compound activity using purified mutant enzyme instead of tissue homogenate. Compound activity differences may be due to the absence of endogenous cofactors found in tissue homogenate.
NCGC Assay Protocol Summary: This is a fluorogenic enzyme assay with 4-methylumbelliferyl-beta-D-glucopyranoside as the substrate and purified N370S glucocerebrosidase as the enzyme preparation. Upon the hydrolysis of this fluorogenic substrate, the resulting product, […] which can be detected by a standard fluorescence plate reader. Data were normalized to the controls for basal activity (without enzyme) and 100% activity (with enzyme). The AC50 values were determined from concentration-response data modeled with the standard Hill equation. Assay buffer: 50 mM citric acid (titrated with potassium phosphate to pH 5.0), 100 mM potassium chloride, 10 mM sodium chloride, 1 mM magnesium chloride, 0.01% Tween-20. 1536-well assay protocol: (1) Add 2 ul/well of glucocerebrosidase enzyme solution (5 nM final) (2) Add 23 nL compounds in DMSO solution. The final titration was 0.5 nM to 58 uM. (3) Add 2 ul of substrate (1 mM final) (4) Incubate at 37C for 40 min. (5) Add 2 ul stop solution (1M NaOH and 1M Glycine mixture, pH 10) (6) Detect the assay plate in a ViewLux plate reader (PerkinElmer) with Ex=365 nm and Em=440nm. Keywords: Glucocerebrosidase, beta-glucosidase, Gaucher Disease, pharmacological chaperone, chaperone therapy, high throughput screening, glucocerebrosidase inhibitor, MLSMR, MLSCN, NIH Roadmap, qHTS and NCGC

Structure (SMILES)	Potency
Cc1cc(C)n2ncc(C(=O)NC3CCC(C(C)(C)C)CC3)c2n1 (stereo unspecified)	7.3 µM (active)
CCc1ccc(NC(=O)c2cnn3c(C)cc(C)nc23)cc1	16.3 µM (active)
Cc1cc(C)n2ncc(C(=O)Nc3ccc(C)c(C)c3)c2n1	7.3 µM (active)
COc1ccc(NC(=O)c2cnn3c(C)cc(C)nc23)cc1F	5.8 µM (active)
Cc1ccc(NC(=O)c2cnn3c(C)cc(C)nc23)c(C)c1	23.1 µM (active)
O=C(Nc1ccccc1Sc1ccccc1)c1cnn2c1NC(=C1CC1)C=C2C(F)F	16.3 µM (active)
Cc1cc(C)n2ncc(C(=O)Nc3ccc4c(c3)OCCO4)c2n1	16.3 µM (active)
Cc1cc(C)n2ncc(C(=O)N3CCCC3)c2n1	inactive
Cc1cc(C)n2ncc(C(=O)Nc3ccccc3C)c2n1	13 µM (active)
COc1ccc(NC(=O)c2cnn3c(C)cc(C)nc23)cc1Cl	25.9 µM (active)
Cc1cc(C)n2ncc(C(=O)Nc3cccc(C#N)c3)c2n1	inactive
Cc1cc(C)n2ncc(C(=O)NC3CCCCC3)c2n1	11.6 µM (active)
Cc1cc(C)n2ncc(C(=O)NCc3ccccc3)c2n1	13 µM (active)
CC(=O)Nc1ccccc1NC(=O)c1cnn2c(C)cc(C)nc12	inactive
CNC(=O)c1cnn2c(C)cc(C)nc12	inactive
Cc1cc(C)n2ncc(C(=O)Nc3cccc(C(F)(F)F)c3)c2n1	20.6 µM (active)

Structure (SMILES)	Potency
Cc1cc(C)n2ncc(C(=O)Nc3ccc(Br)cc3)c2n1	16.3 µM (active)
C#Cc1ccc(NC(=O)c2cnn3c(C)cc(C)nc23)cc1	6.51 µM (active)
O=C(Nc1cnn(Cc2ccc(F)cc2)c1)c1cnn2c(C(F)F)cc(-c3ccccc3)nc12	10.3 µM (active)
CC(=O)c1ccc(NC(=O)c2cnn3c(C)cc(C)nc23)cc1	inactive
Cc1cc(C)n2ncc(C(=O)Nc3ccc(S(C)(=O)=O)cc3)c2n1	inactive
Cc1cc(C)n2ncc(C(=O)Nc3ccc4c(c3)OCO4)c2n1	5.17 µM (active)
Cc1cc(C)n2ncc(C(=O)NCc3ccco3)c2n1	20.6 µM (active)
Cc1cc(C)n2ncc(C(=O)Nc3ccncc3)c2n1	inactive
Cc1cc(C)n2ncc(C(=O)Nc3ccc4c(c3)CCC4)c2n1	11.6 µM (active)
CC(=O)c1cccc(NC(=O)c2cnn3c(C)cc(C)nc23)c1	20.6 µM (active)
Cc1cccc(NC(=O)c2cnn3c(C)cc(C)nc23)c1	18.3 µM (active)
Cc1cc(C)n2ncc(C(=O)Nc3ccccc3)c2n1	9.19 µM (active)
Cc1cc(C)n2ncc(C(=O)Nc3ccc(C(F)(F)F)cc3)c2n1	13 µM (active)
Cc1ccc(NC(=O)c2cnn3c(C)cc(C)nc23)cc1	16.3 µM (active)
COc1ccc(NC(=O)c2cnn3c(C)cc(C)nc23)cc1	14.6 µM (active)
